Where “and” joins values, the source holds several entries; their conditions need not be identical. Identical values can stand only once. Results filed as inconclusive are left out. Calls of active or inactive are those of the source. Calls follow the shape of the dose curve; as a rule, active = well fitted cell-killing curve with a large enough effect; inconclusive = small, poorly fitted or top-dose-only effect, or effect the other way; inactive = no such curve, though single readings can be large or run the other way.
Assay: Viability qHTS for spleen associated tyrosine kinase inhibitor (SYKi) naive MV4-11 cells (AID 1963823); also: nearly all actives have a fitted effect of over 40% in size
Details: MV4-11 AML viability, CellTiter-Glo luminescence, 72 h; series mostly up to 45 µM
Summary of the method: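 Luminescence from CellTiter-Glo, developed 10 min at room temperature, gave viability of MV4-11 cells never exposed to SYK inhibitor. Cells (500/well) had been incubated with compounds for 72 hr under standard culture conditions.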
Potency is read from the fitted curve at half-maximal effect.

SMILES	Potency
c1ccc(CC2=NCCN2)cc1	inactive
Cc1[nH]nc(C(F)(F)F)c1Cc1sc2c(c1C(=O)N1C[C@](C)(O)CO1)c(=O)n(C)c(=O)n2C(C)C	inactive
CCN(CC)C(C)CN1c2ccccc2Sc2ccccc21 (stereo not given)	inactive
CCN(CC)C(=O)N1CCN(C)CC1	inactive
CCN(CCCOc1ccc2c(Nc3cc(CC(=O)Nc4cccc(F)c4)[nH]n3)ncnc2c1)CCOP(=O)(O)O	23.1 nM (active) and 186 nM (active)
Nc1ccc(F)cc1NC(=O)c1ccc(CNC(=O)/C=C/c2cccnc2)cc1	1.66 µM (active)
COc1cc(C)c(/C=C/C(C)=C/C=C/C(C)=C/C(=O)O)c(C)c1C	2.35 µM (active)
Nc1nc(F)nc2c1ncn2C1OC(COP(=O)(O)O)C(O)C1O (stereo not given)	10.5 µM (active)
COc1c(C)c2c(c(O)c1C/C=C(\C)CCC(=O)O)C(=O)OC2	750 nM (active) and 1.32 µM (active)
CC(C)(C)c1[nH]cnc1/C=c1\[nH]c(=O)/c(=C/c2ccccc2)[nH]c1=O	0.0833 µM (active)
O=C1c2ccccc2C(=O)C1c1ccc(Br)cc1	inactive
CCN(CC)CCOC(=O)C1(C2CCCCC2)CCCCC1	inactive
CC(C)C(=O)OCC(=O)[C@@]12O[C@H](C3CCCCC3)O[C@@H]1C[C@H]1[C@@H]3CCC4=CC(=O)C=C[C@]4(C)[C@H]3[C@@H](O)C[C@@]12C	5.9 µM (active)
CCCCCOc1ccccc1/C(=C\SC)n1ccnc1	11.9 µM (active)
COc1cc2ncnc(Nc3ccc(O)c(Br)c3)c2cc1OC	1.16 µM (active) and 662 nM (active)
NC(=O)c1cccc2c(NC(CN3CCC3)c3ccc(Cl)c(C(F)(F)F)c3)ncnc12 (stereo not given)	1.48 µM (active)
C/C(=N\NC(=O)c1cccc(S(=O)(=O)N2CCOCC2)c1)c1cc(Cl)ccc1O	0.525 µM (active)
COc1ccc(Cl)c(Nc2ncnc3cc(OCC4CCN(C)CC4)c(OC)cc23)c1	5.25 µM (active)
Cc1nc(NC(=O)N2CCC[C@H]2C(N)=O)sc1-c1csc(C(C)(C)C)n1	7.42 µM (active)
COc1ccc2cc1Oc1cc3c(cc1OC)CC[N+](C)(C)[C@H]3Cc1ccc(cc1)Oc1c(OC)c(OC)cc3c1[C@@H](C2)[N+](C)(C)CC3	inactive

SMILES	Potency
CCOC(=O)c1ccnc(CNCC(=O)N(CC)CCN(C)C)c1	inactive
CCNC1(C(N)=O)CCN(c2ncnc3c2nc(-c2ccccc2Cl)n3-c2ccc(Cl)cc2)CC1	7.42 µM (active)
CCC(=O)O[C@]1(C(=O)CCl)[C@@H](C)C[C@H]2[C@@H]3CCC4=CC(=O)C=C[C@]4(C)[C@@]3(F)[C@@H](O)C[C@@]21C	4.73 µM (active) and 10.5 µM (active)
CC(=O)OC[C@H]1O[C@@](COC(C)=O)(O[C@H]2O[C@H](COC(C)=O)[C@@H](OC(C)=O)[C@H](OC(C)=O)[C@H]2OC(C)=O)[C@@H](OC(C)=O)[C@@H]1OC(C)=O	inactive
O=C(O)CCCc1ccccc1	inactive
CNS(=O)(=O)c1ccc2c(c1)/C(=C/c1[nH]c3c(c1CCCN1CCN(C)CC1)CCCC3)C(=O)N2	0.186 µM (active)
O=C(O)[C@@H]1[C@H]2C[C@H]3c4[nH]c5ccccc5c4CCN3C[C@@H]2CC[C@@H]1O	2.66 µM (active)
NC(=O)/C(=C/n1cnc(-c2cc(C(F)(F)F)cc(C(F)(F)F)c2)n1)c1cncnc1	0.132 µM (active)
C#C[C@]1(O)CC[C@H]2[C@@H]3CCC4=Cc5oncc5C[C@]4(C)[C@H]3CC[C@@]21C	15 µM (active)
CC1=C(C(=O)O)N2C(=O)[C@@H](NC(=O)[C@H](N)c3ccccc3)[C@H]2SC1	inactive
C=CC(=O)N1CC/C(=C\c2ccc(F)c([N+](=O)[O-])c2)C(=O)/C(=C/c2ccc(F)c([N+](=O)[O-])c2)C1	0.0332 µM (active)
O=C(O)c1ccccc1NCCc1ccccc1	inactive
CCc1cc(/C(C)=N/OCc2ccc(C3CCCCC3)c(C(F)(F)F)c2)ccc1CN1CC(C(=O)O)C1	18.6 µM (active)
NNc1nnc(NN)c2ccccc12	inactive
C=C1c2cccc(O)c2C(O)=C2C(=O)[C@]3(O)C(O)=C(C(N)=O)C(=O)[C@@H](N(C)C)[C@@H]3[C@@H](O)[C@H]12	inactive
CC(C)NCCCC1(C(N)=O)c2ccccc2-c2ccccc21	inactive
CC[C@@]1(O)C(=O)OCc2c1cc1n(c2=O)Cc2c-1nc1ccccc1c2CCNC(C)C	0.0059 µM (active)
C[C@H]1C[C@H]2[C@@H]3CCC4=CC(=O)C=C[C@]4(C)[C@@]3(Cl)[C@@H](O)C[C@]2(C)[C@@]1(O)C(=O)CO	21.1 µM (active)
CC(C)n1nc(-c2cc3cc(O)ccc3[nH]2)c2c(N)ncnc21	0.116 µM (active)
O=C(Nc1cc(Oc2cc(F)c(NC(=O)C3(C(=O)Nc4ccc(F)cc4)CC3)cc2F)ccn1)C1CC1	23.1 nM (active) and 59 nM (active)

— PubChem BioAssay (NCATS)
